# Laboratory results from PubChem BioAssay (Tox21).
# Results filed as inconclusive are left out. A call without a number means that no potency is given here. The source made the active and inactive calls. Calls come from the whole dose curve; as a rule, active = well fitted activation curve with a large enough effect in the repeat runs; inconclusive = weak or mixed curves; inactive = flat fitted curve, though single readings scatter.
# Assay: A CellTox Green Cytotoxicity Assay to monitor cytotoxicity in HEK293 cells - 24 hour (AID 1224875); note: nearly all actives have a fitted effect of over 45% in size
# Details: CellTox Green fluorescence; series mostly up to 76.8 µM
# Excerpt: National Center for Advancing Translational Sciences [NCATS]
# NIH Chemical Genomics Center [NCGC]
# U.S. Environmental Protection Agency [EPA]
# National Institutes of Environmental Health Sciences [NIEHS]
# National Toxicology Program [NTP]
# Cell-based models are critical for drug discovery. Determining the natural cytotoxic effects resulting from test compounds is an essential research activity. A CellTox Green Cytotoxicity Assay to monitor cytotoxicity in real time of continues cell culture during 40 hours of the compound treatment was used to screen Tox21 10K library compounds in Hek293 cells. CellTox Green Cytotoxicity Assay is a nonlytic, homogeneous, biofluorescent method to measure cytotoxicity in cell culture after experimental manipulation. The assay system uses a proprietary asymmetric cyanine dye that is excluded from viable cells but preferentially stains the dead cell's DNA. […] Viable cells produce no appreciable increases in fluorescence. Therefore, the fluorescence signal produced by the binding interaction with dead cell DNA is proportional to cytotoxicity.
# The mixture of Hek293 cell suspension and reagents were dispensed at 600cells/6 ul/well in 1536-well tissue culture treated black solid bottom plates using a Multidrop dispenser. After the assay plates were incubated at a 37 C/5% CO2 incubator for 5 hours, 23 nL of compounds dissolved in DMSO, positive and negative controls was transferred to the assay plate by a pintool work station. The plates were incubated at 37 C for 40 hours. The fluorescence intensity were measured at 0h, 8h, 16h, 24h, 32h and 40h time points using ViewLux plate reader during compound treatment.
# Potency is the fitted concentration of half-maximal effect.
Structure (SMILES),Potency,activity change
CCN(CC)c1ccc(C=O)c(O)c1,inactive,
CCCCCCCCc1ccc(Nc2ccc(CCCCCCCC)cc2)cc1,inactive,
CN1CCN(C)CC1,inactive,
CCN(CCC#N)c1ccc(N=Nc2ccc([N+](=O)[O-])cc2)cc1,inactive,
CCCCCCCCCCCC(=O)Cl,inactive,
Nc1ccc2c(S(=O)(=O)O)cccc2c1S(=O)(=O)O,inactive,
C=C[Si](C)(C)Cl,,"-5.65% [at 6.97 µM, hits give high values] (inactive)"
Cn1ccnc1,inactive,
CC/C=C\C/C=C\C/C=C\CCCCCCCC(=O)OC,inactive,
O=C1OC(=O)c2cc(-c3ccc4c(c3)C(=O)OC4=O)ccc21,inactive,
O=C(CCN1CCC(c2ccccc2)C1)c1ccc2c(c1)OCCO2 (stereo not given),inactive,
CCCCCCCCSCc1cc(C)c(O)c(CSCCCCCCCC)c1,inactive,
Nc1c(Br)cc([N+](=O)[O-])cc1Br,inactive,
COC(=O)c1ccc([N+](=O)[O-])cc1,inactive,
c1ccc(-c2nc3ccccc3[nH]2)cc1,inactive,
O=C(NCc1ncc(C(F)(F)F)cc1Cl)c1c(Cl)cccc1Cl,inactive,
CCCCCN=C(N)N/N=C/c1c[nH]c2ccc(OC)cc12,6.74 µM (active),
CCCCCCCCCCCCS(=O)(=O)Cl,,"-0.292% [at 15.8 µM, hits give high values] (inactive)"
CCC(C)(C)c1ccc(CC(C)CN2C[C@@H](C)O[C@@H](C)C2)cc1 (stereo not given in full),23.9 µM (active),
CC1(C)[C@H](C(=O)OCc2cccc(Oc3ccccc3)c2)[C@@H]1C=C(Cl)Cl,inactive,

Structure (SMILES),Potency,activity change
Cc1cccc(C)c1C,inactive,
CC(C)c1ccc2sc3ccccc3c(=O)c2c1,inactive,
Nc1ccc(Cl)c([N+](=O)[O-])c1,inactive,
O=c1cc[nH]cc1,inactive,
Nc1cccnc1N,inactive,
Cc1ccc(S(=O)(=O)C(I)I)cc1,34.7 µM (active),
NC(=O)c1ccccc1Cl,inactive,
CCC(=O)OC/C=C(\C)CCC=C(C)C,inactive,
CO[Si](OC)(c1ccccc1)c1ccccc1,inactive,
CCC(O)CO (stereo not given),inactive,
CN(C[C@@H](CC[N+]12CCC(C3CCCCC3)(CC1)CC2)c1ccc(Cl)c(Cl)c1)C(=O)c1cc(C(F)(F)F)cc(C(F)(F)F)c1,24.5 µM (active),
C=C1CC[C@H]2O[C@]2(C)CC[C@@H]2[C@@H]1CC2(C)C,inactive,
CCCCCCCCCC[N+](C)(CCCCCCCCCC)CCC[Si](OC)(OC)OC,38.9 µM (active),
CCC1(C)C(=O)N(Cl)C(=O)N1Cl (stereo not given),inactive,
C=Cc1ccc(O)c(OC)c1,inactive,
Cc1ccc(C=O)cc1,inactive,
O=C(Nc1ccc([N+](=O)[O-])cc1)Nc1ccc([N+](=O)[O-])cc1 (tested in a mixture with another compound),inactive,
Oc1ccc(Cl)cc1C1CCCC1,54.9 µM (active),
O=C1CCC(=O)N1,inactive,
CCOC(=O)[C@H](O)[C@@H](O)C(=O)OCC,inactive,
